Reference: PubChem BioAssay (Tox21)
Inconclusive results are not listed. Activity calls are given as the source filed them. Unless noted, the call rests on the fitted dose curve.

Key:
[1] = Nuclear factor erythroid 2-related factor 2/antioxidant responsive element (Nrf2/ARE) small molecule agonists: qHTS cell viability counter screen in human keratinocytes (AID 1919968; active means well fitted curve in the direction sought with a large enough effect in the repeat runs; an effect the other way counts as inactive or inconclusive; further: nearly all actives have a fitted effect of over 55% in size; further: potency means the concentration at half of the fitted maximal effect)
How it was run: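 Cytotoxicity was multiplexed with the Nrf2/ARE luciferase assay in the same wells. Stably transfected HaCaT keratinocytes were treated with test compounds for 23 h at 37 C. Cell viability was then measured by CellTiter-Fluor fluorescence.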

[2] = target: Gonadotropin-releasing hormone receptor (Homo sapiens) (UniProt P30968); experiment: Human gonadotropin-releasing hormone receptor (GnRHR) small molecule agonists, calcium flux assay in GnRHR-HEK293 cells (AID 1920063); further: nearly all actives have a fitted effect of over 35% in size
Sequence of Gonadotropin-releasing hormone receptor (Homo sapiens) (P30968 whole entry, looked up): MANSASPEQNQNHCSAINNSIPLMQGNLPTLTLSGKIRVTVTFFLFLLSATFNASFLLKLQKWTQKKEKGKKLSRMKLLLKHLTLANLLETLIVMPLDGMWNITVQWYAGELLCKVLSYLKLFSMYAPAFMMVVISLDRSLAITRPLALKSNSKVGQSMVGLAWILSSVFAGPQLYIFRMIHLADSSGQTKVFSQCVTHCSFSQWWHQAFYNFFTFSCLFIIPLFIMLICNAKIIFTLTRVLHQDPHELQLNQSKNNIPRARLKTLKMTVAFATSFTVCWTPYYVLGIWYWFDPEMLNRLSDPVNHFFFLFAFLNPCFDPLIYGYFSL
How it was run: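 Agonist activity was measured as intracellular calcium flux in HEK293 cells engineered to stably express human GnRHR. After dye loading for 1 hour at 37 C, compounds in DMSO were added and fluorescence was followed for 3 minutes.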

[3] = target: KiSS-1 receptor (Homo sapiens) (UniProt Q969F8); experiment: Human kisspeptin (KISS1R) small molecule agonists, calcium flux assay in KISS1R-HEK293 cells (AID 1920064; active means well fitted curve in the direction sought with a large enough effect in the repeat runs; an effect the other way counts as inactive or inconclusive)
Sequence of KiSS-1 receptor (Homo sapiens) (Q969F8 whole entry, looked up): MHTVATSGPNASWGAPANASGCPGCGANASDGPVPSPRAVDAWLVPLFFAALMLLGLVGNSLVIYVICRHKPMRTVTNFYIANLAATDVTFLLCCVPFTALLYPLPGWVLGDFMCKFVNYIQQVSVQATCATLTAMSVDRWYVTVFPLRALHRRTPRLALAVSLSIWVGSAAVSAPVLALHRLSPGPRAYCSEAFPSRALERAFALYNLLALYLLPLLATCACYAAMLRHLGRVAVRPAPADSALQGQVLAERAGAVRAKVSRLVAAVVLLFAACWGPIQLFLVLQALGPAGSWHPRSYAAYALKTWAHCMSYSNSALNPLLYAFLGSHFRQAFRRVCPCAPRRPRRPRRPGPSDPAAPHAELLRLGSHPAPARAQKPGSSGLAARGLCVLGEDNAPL
How it was run: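 Agonist activity is monitored as intracellular calcium rise in engineered HEK293 cells carrying human KISS1R. Cells are dye-loaded for 1 h at 37 C before compound addition, and fluorescence is recorded for 3 min.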

[4] = p53 small molecule agonists, cell-based qHTS assay with human liver microsomes (AID 1963577)
How it was run: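 Cells carrying a p53-responsive bla reporter were rested 5 h (37 C, 5% CO2) before compound transfer. Human liver microsomes plus NADPH, 0.5 mg/mL final apiece, supplied metabolism during the 16 h 37 C exposure.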

[5] = p53 small molecule agonists, cell-based qHTS assay with rat liver microsomes (AID 1963578)
How it was run: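 Fluorescence from a beta-lactamase reporter under a p53 response element was measured after cells had been incubated 16 h at 37 C with test compound and rat liver microsomes plus NADPH (0.5 mg/mL final each).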

[6] = p53 small molecule agonists, cell-based qHTS assay with human liver microsomes: qHTS cell viability counter screen (AID 1963579); further: nearly all actives have a fitted effect of over 45% in size; further: potency means the concentration at half of the fitted maximal effect
How it was run: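 Seed p53RE-bla cells at 4,000 per well; incubate 5 h at 37 C; add compound, human liver microsomes and NADPH; incubate 16 h at 37 C; add CellTiter-Glo; after 30 min at room temperature, read luminescence.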

[7] = p53 small molecule agonists, cell-based qHTS assay with rat liver microsomes: qHTS cell viability counter screen (AID 1963580); further: nearly all actives have a fitted effect of over 45% in size
How it was run: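 Rat liver microsome (0.5 mg/mL final) and NADPH (0.5 mg/mL final) co-incubation with compounds for 16 h at 37 C on HCT-116 p53RE-bla cells; cytotoxicity taken from intracellular ATP luminescence.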

[8] = p53 small molecule agonists, cell-based qHTS assay: qHTS cell viability counter screen (AID 1963581); further: nearly all actives have a fitted effect of over 45% in size
How it was run: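 Viability was counter-screened in parallel with the p53 agonist reporter by measuring intracellular ATP luminescence in the same HCT-116 p53RE-bla wells after 16 h compound treatment at 37 C.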

[9] = target: 5-hydroxytryptamine receptor 2A (Homo sapiens) (UniProt P28223); experiment: 5-hydroxytryptamine receptor 2A (HTR2A) small molecule agonists, cell-based qHTS assay (AID 1963587); further: nearly all actives have a fitted effect of over 30% in size
Sequence of 5-hydroxytryptamine receptor 2A (Homo sapiens) (P28223 whole entry, looked up): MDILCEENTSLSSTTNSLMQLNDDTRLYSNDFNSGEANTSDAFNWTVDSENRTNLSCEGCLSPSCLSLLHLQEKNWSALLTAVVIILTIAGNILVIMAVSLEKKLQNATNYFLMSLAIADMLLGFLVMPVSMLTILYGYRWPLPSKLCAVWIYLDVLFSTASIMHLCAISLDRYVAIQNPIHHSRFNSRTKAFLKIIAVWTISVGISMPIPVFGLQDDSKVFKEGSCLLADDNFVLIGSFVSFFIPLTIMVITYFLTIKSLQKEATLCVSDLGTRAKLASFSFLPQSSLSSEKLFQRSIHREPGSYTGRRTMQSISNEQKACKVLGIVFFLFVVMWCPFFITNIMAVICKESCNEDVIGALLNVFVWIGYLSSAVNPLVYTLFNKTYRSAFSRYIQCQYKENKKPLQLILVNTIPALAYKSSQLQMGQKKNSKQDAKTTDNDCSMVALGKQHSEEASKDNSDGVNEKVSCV
How it was run: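 Kinetic calcium-flux fluorescence (2 min, 1 sec intervals) after compound addition in agonist mode. HTR2A-CHO cells were cultured 18 h, then dye-loaded 1 h at 37 C.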

[10] = target: Muscarinic acetylcholine receptor M1 (Homo sapiens) (UniProt P11229); experiment: Cholinergic receptor muscarinic 1 (CHRM1) small molecule antagonists, cell-based qHTS assay (AID 1963588); further: nearly all actives have a fitted effect of over 40% in size; further: potency means the concentration at half of the fitted maximal effect
Sequence of Muscarinic acetylcholine receptor M1 (Homo sapiens) (P11229 whole entry, looked up): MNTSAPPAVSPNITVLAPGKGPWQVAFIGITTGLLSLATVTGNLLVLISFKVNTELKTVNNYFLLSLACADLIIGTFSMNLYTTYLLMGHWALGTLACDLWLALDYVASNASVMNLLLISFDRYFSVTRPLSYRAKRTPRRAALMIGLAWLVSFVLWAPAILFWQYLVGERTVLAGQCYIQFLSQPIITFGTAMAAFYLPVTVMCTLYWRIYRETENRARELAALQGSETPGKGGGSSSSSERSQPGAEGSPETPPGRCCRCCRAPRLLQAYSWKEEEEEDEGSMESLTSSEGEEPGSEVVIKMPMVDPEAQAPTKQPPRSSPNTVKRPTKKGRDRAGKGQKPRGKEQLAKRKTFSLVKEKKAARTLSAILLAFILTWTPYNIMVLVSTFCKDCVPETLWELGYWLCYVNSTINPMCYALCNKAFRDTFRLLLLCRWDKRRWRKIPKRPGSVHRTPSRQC
How it was run: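 Compounds were tested at 15 concentrations in three independent runs. Dye-loaded CHRM1-CHO cells were exposed 5 min at room temperature before stimulation by acetylcholine added at 50nM. Intracellular calcium was read kinetically on FDSS for 3 min.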

[11] = target: Muscarinic acetylcholine receptor M1 (Homo sapiens) (UniProt P11229); experiment: Cholinergic receptor muscarinic 1 (CHRM1) small molecule agonists, cell-based qHTS assay (AID 1963589); further: nearly all actives have a fitted effect of over 35% in size
How it was run: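 Cells were plated and incubated 18 h at 37 C/5% CO2, loaded with calcium dye for 1 h at 37 C, then treated with compounds in DMSO. Fluorescence was recorded kinetically at 1 sec intervals.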

[12] = cAMP Responsive Elements (CRE) small molecule agonists, cell-based qHTS assay (AID 1963590)
How it was run: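 Cells carrying a CRE-driven beta-lactamase reporter (HEK 293T) are seeded, incubated overnight (18 h), and treated with test compounds for 3 h at 37 C; reporter activity is then detected with a FRET substrate after 2 h at room temperature.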

[13] = cAMP Responsive Elements (CRE) small molecule antagonists, cell-based qHTS assay (AID 1963591; active means well fitted inhibition curve with a large enough effect in the signal ratio in the repeat runs, not every such curve was filed as active; the % refers to the signal ratio)
How it was run: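 Cells (CRE-bla HEK 293T, DMEM with 10% dialyzed FBS and 25 mM HEPES) are seeded and incubated 18 h. Compounds are added with NKH477 agonist at 0.25 uM final for 3 h, then FRET substrate for 2 h.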

[14] = target: Beta-2 adrenergic receptor (Homo sapiens) (UniProt P07550); experiment: Adrenergic beta2 receptor (ADRB2) small molecule antagonists, cell-based qHTS assay (AID 1963592); further: nearly all actives have a fitted effect of over 50% in size; further: potency means the concentration at half of the fitted maximal effect; on activity change, negative = inhibition: series mostly up to about 92 µM
Sequence of Beta-2 adrenergic receptor (Homo sapiens) (P07550 whole entry, looked up): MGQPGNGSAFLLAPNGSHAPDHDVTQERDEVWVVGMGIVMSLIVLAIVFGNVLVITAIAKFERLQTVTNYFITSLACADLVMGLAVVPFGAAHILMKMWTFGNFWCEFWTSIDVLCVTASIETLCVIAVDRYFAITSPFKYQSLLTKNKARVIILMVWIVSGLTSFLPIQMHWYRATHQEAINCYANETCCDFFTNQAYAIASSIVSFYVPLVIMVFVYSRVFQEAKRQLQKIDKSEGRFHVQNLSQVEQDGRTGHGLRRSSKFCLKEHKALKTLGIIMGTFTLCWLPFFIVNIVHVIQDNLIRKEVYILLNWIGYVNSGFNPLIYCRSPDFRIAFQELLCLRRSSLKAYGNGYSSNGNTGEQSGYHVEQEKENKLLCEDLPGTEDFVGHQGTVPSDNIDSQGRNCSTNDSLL
How it was run: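 Assay format: CHO-ADRB2 cells, 18-20hr seeding at 37C/5% CO2, then compound plus 1nM isoproterenol agonist mix for 0.5hr RT. Homogeneous time-resolved fluorescence cAMP detection after 1hr, expressed as 665/615 nm ratio.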

[15] = target: D(2) dopamine receptor (Homo sapiens) (UniProt P14416); experiment: Dopamine D2 receptor (DRD2) small molecule agonists, cell-based qHTS assay (AID 1963594); further: nearly all actives have a fitted effect of over 35% in size; further: potency means the concentration at half of the fitted maximal effect
Sequence of D(2) dopamine receptor (Homo sapiens) (P14416 whole entry, looked up): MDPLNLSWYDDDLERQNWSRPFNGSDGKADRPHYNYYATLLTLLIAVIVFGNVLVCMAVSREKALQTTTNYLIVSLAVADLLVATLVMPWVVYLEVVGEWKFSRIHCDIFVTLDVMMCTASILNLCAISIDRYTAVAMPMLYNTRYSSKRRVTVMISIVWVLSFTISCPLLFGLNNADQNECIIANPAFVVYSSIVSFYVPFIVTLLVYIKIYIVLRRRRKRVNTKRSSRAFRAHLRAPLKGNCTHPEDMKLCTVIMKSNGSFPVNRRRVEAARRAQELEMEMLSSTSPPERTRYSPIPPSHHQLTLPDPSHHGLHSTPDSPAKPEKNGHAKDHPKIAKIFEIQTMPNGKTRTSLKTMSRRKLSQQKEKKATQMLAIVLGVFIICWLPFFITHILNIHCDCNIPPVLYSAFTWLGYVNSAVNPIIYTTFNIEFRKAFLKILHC
How it was run: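 cAMP accumulation in DRD2-HEK293 cells measured by HTRF after 1 h detection; compounds added 10 min before NKH477 (200nM […]) forskolin-analogue stimulation, 30 min at room temperature, with Ro20-1724 present at 0.1 mM final.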

[16] = target: D(2) dopamine receptor (Homo sapiens) (UniProt P14416); experiment: Dopamine D2 receptor (DRD2) small molecule antagonists, cell-based qHTS assay (AID 1963595; active means well fitted inhibition curve with a large enough effect in the signal ratio in the repeat runs, with a control signal flat; the % refers to the signal ratio)
How it was run: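 Antagonist mode in DRD2-HEK293 cells: after compound addition with 0.1 mM Ro20-1724, cells received quinpirole (12 nM) and NKH477 (200 nM) for 30 min at room temperature; HTRF cAMP read after 1 h detection.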

[17] = G protein-coupled receptor (GPCR) small molecule agonists, calcium flux assay: HEK293 wild type cell line counter screen (AID 1920065)
How it was run: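 Seed cells, incubate 18 h (37 C, 5% CO2); add calcium dye, 1 h at 37 C; pin-transfer compounds, ATP control or DMSO; read fluorescence 480/540 nm each second for 3 min.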

[18] = target: 5-hydroxytryptamine receptor 2A (Homo sapiens) (UniProt P28223); experiment: 5-hydroxytryptamine receptor 2A (HTR2A) small molecule antagonists, cell-based qHTS assay (AID 1963586); further: nearly all actives have a fitted effect of over 45% in size
How it was run: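 CHO cells stably expressing human HTR2A were plated for 18 h at 37 C, then loaded with calcium dye for 1 h. Compounds were preincubated 5 min at room temperature before DOI (4 nM solution) was added. Kinetic fluorescence was read for 3 min.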

[19] = target: Beta-2 adrenergic receptor (Homo sapiens) (UniProt P07550); experiment: Adrenergic beta2 receptor (ADRB2) small molecule agonists, cell-based qHTS assay (AID 1963593);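 further: CHO cells stably overexpressing human ADRB2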
How it was run: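 CHO cells stably over-expressing ADRB2 were plated overnight at 37C, then dosed with compounds plus a stimulation mix containing 100uM IBMX and 25uM Ro-20-1724 for 0.5hr at room temperature. cAMP was measured by HTRF competition, 1hr.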

[20] = p53 small molecule agonists, cell-based qHTS assay (AID 1963582; active means well fitted activation curve with a large enough effect in the signal ratio in the repeat runs, not every such curve was filed as active; the % refers to the signal ratio)
How it was run: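 Cells carrying a p53-responsive bla reporter are treated with test compounds for 16 h at 37 C; beta-lactamase activity is then detected with LiveBLAzer B/G FRET substrate after 2 h at room temperature.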
On the % scale 0 is the no-effect control and ±100 the full control effect.

CCN(CC)CC
inactive: Potency [1] | Potency [2] | Potency [3] | Potency [4] | Potency [5] | Potency [6] | Potency [7] | Potency [8] | Potency [9] | Potency [10] | Potency [11] | Potency [12] | Potency [13] | Potency [14] | Potency [15] | Potency [16]

C=C(C)C(=O)OCCCCCCCCCC
inactive: Potency [1] | Potency [2] | Potency [3] | Potency [17] | Potency [7] | Potency [8] | Potency [18] | Potency [11] | Potency [12] | Potency [13] | Potency [19] | Potency [16]
active: Potency [10] 42.4 µM

CCCCOC(=O)CC#N
active: Potency [6] 17 µM
inactive: Potency [1] | Potency [2] | Potency [3] | Potency [4] | Potency [5] | Potency [7] | Potency [8] | Potency [20] | Potency [18] | Potency [9] | Potency [10] | Potency [11] | Potency [12] | Potency [14] | Potency [19] | Potency [15] | Potency [16]

C/C=C/C=N/NC(=O)c1ccncc1
inactive: Potency [1] | Potency [2] | Potency [3] | Potency [6] | Potency [7] | Potency [8] | Potency [18] | Potency [9] | Potency [10] | Potency [11] | Potency [14] | Potency [19] | Potency [16]

O=C(O)c1cc(Br)c(O)c(Br)c1
inactive: Potency [1] | Potency [2] | Potency [3] | Potency [17] | Potency [8] | Potency [18] | Potency [9] | Potency [11] | Potency [12] | Potency [13] | Potency [14] | Potency [19] | Potency [15] | Potency [16]

O=C(O)c1ccccc1Nc1cc(Cl)ccc1C(=O)O
inactive: activity change, negative = cytotoxicity [1] 0.544% [at 19 µM] | activity change [2] -1.18% [at 11.8 µM, hits give high values] | activation [3] 0.0094% [at 15.8 µM] | activation [4] -15.2% [at 13.5 µM] | activation [5] -10.2% [at 13.6 µM] | activity change, negative = cytotoxicity [6] -16.4% [at 13.5 µM] | activity change, negative = cytotoxicity [7] -20.9% [at 13.5 µM] | activity change, negative = cytotoxicity [8] -5.7% [at 13.5 µM] | activation [20] 1.24% [at 13.5 µM] | activation [9] -3.1% [at 15.9 µM] | activation [11] 0.0185% [at 15.8 µM] | activation [12] -0.0043% [at 19 µM] | activity change, negative = inhibition [14] 5.54% [at 19 µM] | activation [19] -0.399% [at 19 µM] | activity change, negative = inhibition [16] -1.66% [at 18.9 µM]

c1ccc(-c2ccccn2)nc1
inactive: Potency [1] | Potency [2] | Potency [17] | Potency [4] | Potency [5] | Potency [6] | Potency [7] | Potency [20] | Potency [18] | Potency [9] | Potency [10] | Potency [11] | Potency [13] | Potency [14] | Potency [19] | Potency [15] | Potency [16]

CCOC(=O)c1ccc(C2CCC(NC[C@H](O)COc3ccc(O)c(NS(C)(=O)=O)c3)CC2)cc1 (stereo partly drawn)
active: Potency [1] 56.4 µM | Potency [10] 8.69 µM | Potency [14] 7.96 µM | Potency [15] 0.0796 µM
inactive: Potency [2] | Potency [17] | Potency [5] | Potency [6] | Potency [7] | Potency [8] | Potency [18] | Potency [9] | Potency [11] | Potency [16]

CN(C)CCCCCCN(C)C
inactive: Potency [1] | Potency [2] | Potency [17] | Potency [18] | Potency [9] | Potency [10] | Potency [11] | Potency [12] | Potency [13] | Potency [14] | Potency [19] | Potency [15] | Potency [16]
